Screens: PubChem, National Center for Advancing Translational Sciences (NCATS)
Pf growth 48h – Primary qHTS for delayed death inhibitors of the malarial parasite plastid, 48 hour incubation; P. falciparum luciferase growth in erythrocytes, 48 h; Potency, µM (top dose mostly 28.7 µM), for the others: at the top dose activity change, negative = inhibition, hits mostly inhibitors; hit rate 5.9% among 310,000; AID 504832, 2011; also: potency is read from the fitted curve at half-maximal effect; % is scaled to controls: 0 for no effect and ±100 for the full control effect
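Read-out is firefly luciferase luminescence from an integrated reporter in P. falciparum, so falling signal marks reduced parasite growth. Infected erythrocytes were at 2% hematocrit and 0.1% parasitemia (final) in Albumax-supplemented RPMI 1640.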
Cycloheximide cs – Cycloheximide Counterscreen for Small Molecule Inhibitors of Shiga Toxin. cell reporter, cycloheximide protein synthesis inhibition counterscreen. max response, %. hit rate 12% among 300,000; in the data active = max response mostly above about 13%, no sharp cut-off; inactive = mostly below about 14%; also: read at 38.3 µM for the half of the compounds with a filed dose; 0% is about no effect
Shiga inhibitor – A qHTS for Small Molecule Inhibitors of Shiga Toxin; Vero cells, Shiga toxin protein synthesis inhibition reporter; inhibition, % at 38.7 µM; hit rate 9.2% among 290,000; AID 2315, 2010; in the data active = inhibition mostly above about 28%, no sharp cut-off; inactive = mostly below about 43%; also: 0% is about no effect
Pf growth 96h – Primary qHTS for delayed death inhibitors of the malarial parasite plastid, 96 hour incubation; hit rate 6.9% among 320,000; AID 504834, 2011; P. falciparum luciferase reporter growth, 96 h; Potency, µM (series often up to 28.7 µM), inactives show at the top dose activity change, negative = inhibition, actives largely listed as inhibitors; also: potency is read from the fitted curve at half-maximal effect; % is scaled to controls: 0 for no effect and ±100 for the full control effect
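96 h incubation, 37 C, 5% CO2, of luciferase-reporter P. falciparum-infected RBCs (2% hematocrit, 0.05% parasitemia final) with test compounds; endpoint luminescence.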
Active calls of the source: *; u = inconclusive; x = no result given; [ ] = remark or other dose. Compounds with a hit are over-represented: about 21% of the library has one in this group of screens. Unless noted, calls follow the shape of the dose curve; as a rule, active = well fitted inhibition curve with a large enough effect; inconclusive = small, poorly fitted or top-dose-only effect, or another doubt; inactive = no such curve, though single readings can be large or run the other way.

SMILES | Pf growth 48h | Cycloheximide cs | Shiga inhibitor | Pf growth 96h
CCc1ccccc1NC(=S)Nn1cnnc1 | 17.3% | -2.4 | 16.1 | -21.5%
CCC(CC)C(=O)Nc1cc([N+](=O)[O-])ccc1F | 5.8% | -5.5 | -4.0 | u
CCCn1nc(NC(=O)c2cccs2)c2cc3cc(C)ccc3nc21 | u | 25.4* | 36.8* | -6.1%
Cc1cccc(C(=O)O/N=C(\c2ccccc2)c2cccnc2)c1 | -19.0% | 3.3 | -5.6 | 15.6%
CC[C@H](C)[C@H](NC(N)=O)C(=O)NCCc1ccc(OC)c(OC)c1 | 16.4% | -2.2 | 3.1 | 9.6%
CC(C)(C)N(Cc1ccccc1)C(=O)CCc1ccccc1 | u | -2.9 | 23.6 | 13.1µM*
COc1ccc2[nH]c3c(c2c1)CCN1C(=O)N([C@@H](C)C(=O)NCCc2ccc(F)cc2)C(=O)[C@]31C | -29.4% | 1.7 | 20.4 | 8.28µM*
COCNc1nc(OCC#N)nc(N(C)C)n1 | 28.7% | -2.0 | -5.5 | u
Cc1nnc(SCc2ccccc2F)n1NCc1cccs1 | 28.9% | 23.9* | 54.1 | x
COc1ccc(N(C(=O)c2snc(C(N)=O)c2N)C(C(=O)NC2CCCC2)c2cc(OC)ccc2OC)cc1 (stereo not drawn) | u | -1.3 | -8.1 | u
CCOc1ccc(NC(=O)NC(C)CC)cc1 (stereo not drawn) | 24.0% | 40.0* | 42.2* | 9.28µM*
O=C1C2CC=C(Cl)CC2C(=O)N1CCCCCCN1C(=O)C2CC=C(Cl)CC2C1=O (stereo not drawn) | x | 1.3 | -12.7 | 11.7µM*
C=CCn1c(O)c(C(CC)=Nc2ccc(N(C)C)cc2)c(=O)[nH]c1=O | 0.657µM* | 5.2 | 5.0 | 1.65µM*
CCC1CCCCN1CCCNC(=O)CS(=O)(=O)Cc1nc(-c2cccc(OC)c2)oc1C (stereo not drawn) | u | 2.7 | -10.3 | -16.7%
O=C1C(=O)c2ccccc2C(O)=C1CCCCl | 0.828µM* | 6.6 | 33.5 | 1.85µM*
Cc1cc(Nc2ccc(Br)c(C)c2)n2nc(C)nc2n1 | 0.262µM* | -4.1 | -12.2 | 10.4µM*
O=C(OCC(=O)c1c[nH]c2ccccc12)c1ccc([N+](=O)[O-])s1 | u | 24.4* | 18.8 | u
Cc1ccc2cc(C#N)c(N3CCCN(C(=O)c4cnccn4)CC3)nc2c1 | -33.6% | -7.7 | 25.4 | u
COc1cc(/C=N/NC(=O)C(Cc2c[nH]c3ccccc23)NC(=O)OCC(C)C)cc([N+](=O)[O-])c1O (stereo not drawn) | -29.9% | -1.4 | 9.5 | 11.7µM*
CC(C)n1c(N2CCN(S(=O)(=O)c3cccc([N+](=O)[O-])c3)CC2)nc2ccccc21 | -14.0% | -1.2 | -20.5 | 6.5%
CC(=O)Nc1ccc(/C(C)=N/NC(=O)c2ccc(CN3CCOCC3)cc2)cc1 | u | -1.4 | -6.3 | 9.2%
COc1ccc([N+](=O)[O-])cc1NC(=O)C1CCCO1 (stereo not drawn) | 3.5% | -1.9 | 17.7 | -15.8%
COc1ccc2c(c1)OC[C@H]1[C@@H]2N2C(=O)CNC(=O)[C@@]2(C)[C@H]1c1ccccc1 | -16.9% | x | x | u
COc1cccc(CN2CC(C(=O)N(C)C3CCOCC3)CCC2=O)c1 (stereo not drawn) | 2.0% | 14.4* | 16.7 | 34.0%
COC(=O)C(CC(C)C)NC(=O)/C=C/c1ccccc1Cl (stereo not drawn) | 13.1µM* | -2.7 | -5.8 | -23.4%
SMILES | Pf growth 48h | Cycloheximide cs | Shiga inhibitor | Pf growth 96h
COc1ccc(Br)cc1S(=O)(=O)Nc1ncn[nH]1 | -9.2% | -1.0 | -13.1 | -3.1%
CC(C)Cc1nnc(NC(=O)CSc2ccccn2)s1 | x | 22.7* | 19.5 | u
CCOc1ccc(-c2n[nH]c(=S)o2)cc1 | 71.7% | 20.5* | 19.0 | 44.6%
C=CCN1CC(c2nc3ccccc3n2Cc2cccc3ccccc23)CC1=O (stereo not drawn) | u | -5.1 | -21.2 | 11.7µM*
Nc1ccc2oc(-c3cccs3)nc2c1 | 123.1% | 45.8* | 86.2* | x
COc1ccc(S(=O)(=O)N2CCOCC2)cc1NC(=O)c1cccc(Cl)c1 | 22.4% | -6.9 | -7.7 | -8.4%
Cc1cc(NC(=O)CCC(=O)N(c2ccccc2)C(C(=O)NC2CCCC2)c2ccccc2F)no1 (stereo not drawn) | u | -8.0 | -6.2 | u
CC(=O)c1sc(-c2ccc(F)cc2)cc1NS(=O)(=O)c1ccccc1 | 6.6% | 0.4 | 15.4 | -7.7%
COc1ccc(C(=O)OCCN2CCCCC2)cc1 | 20.6% | 48.2* | 51.3* | u
CO/N=C(/C(=O)N[C@@H]1C(=O)N2C(C(=O)O)=CCS[C@H]12)c1cnc(N)s1 | 0.0% | -3.0 | -2.1 | 92.0%
Cc1cccc(OCCn2cc(/C=N/NC(=O)c3ccncc3)c3ccccc32)c1 | 28.0% | 11.0* | 28.3* | 4.1%
COc1ccc2nc(-c3ccc(N(C)C)cc3)sc2c1 | x | 31.6* | 25.3* | x
O=C(NCCN1CCOCC1)c1cc(-c2ccccc2Cl)nc2ccccc12 | -10.3% | -1.5 | -5.4 | 9.28µM*
COC(=O)c1ccc(NC(=O)CN(c2ccc(OC)cc2)S(C)(=O)=O)cc1 | 47.7% | 53.3* | 63.0* | 3.1%
CN(C)c1ccc(N=Nc2ccccc2C(=O)OCC(=O)N(C)c2ccccc2)cc1 | 13.1µM* | 34.0* | 64.3 | u
CN1CCN(CC(=O)Nc2sc3c(c2C(=O)Nc2ccccc2)CCCC3)CC1 | u | -0.9 | -7.5 | 27.6%
O=C(COC(=O)c1cnccn1)c1ccc2c(c1)CCCC2 | -3.1% | 18.9 | 12.1 | -6.4%
COc1ccc(-c2ccccc2)cc1NCc1ccccc1C | 68.0% | 44.0* | 46.3 | u
Cc1ccc(NC(=O)CSc2ncc(-c3ccccc3)n2C(=O)c2ccccc2)cc1 | 28.4% | 27.8* | 100.4* | u
C=CCN=C1CCCc2c1[nH]c1ccc(C)cc21 | 44.6% | 30.1* | 50.1* | 12.3%
Cc1cccc(NC2SC(=O)N(c3ccccc3)C2=O)c1 (stereo not drawn) | 49.1% | 52.9* | 71.4* | x
O=C(Nc1sc2c(c1C(=O)O)CCCCC2)c1ccccc1 | -0.8% | 41.9* | 104.3* | u
CCC(=O)Nc1ccc(O)cc1 | 2.8% | x | x | 1.4%
O=C(CN(Cc1ccco1)C(=O)c1cccc(F)c1)Nc1ccccc1C(F)(F)F | -18.9% | x | x | u
CN(Cc1nc2ccccc2n1C)S(=O)(=O)c1ccc(F)cc1 | 23.4% | 16.0* | 26.4 | 4.65µM*
SMILES | Pf growth 48h | Cycloheximide cs | Shiga inhibitor | Pf growth 96h
CC(C)(C)C(=O)N1CCN(c2nc3ccc(Br)cc3s2)CC1 | 31.5% | 23.4* | 30.7* | 26.9%
CCC(=O)c1ccc(OCC(=O)N2CCN(c3ncccn3)CC2)cc1 | 2.2% | x | x | -14.3%
CC1=C(C(=O)OC2CCCCC2)C(c2ccc(C)o2)C2=C(CCCC2=O)N1 (stereo not drawn) | x | 5.1 | 4.3 | u
CCOC(=O)c1[nH]c2ccc(OCC)cc2c1NC(=O)CN1CCN(c2ccccc2)CC1 | u | 28.5* | 59.8 | 51.2%
CC1(C)Cc2c(sc(NC(=O)c3ccccc3)c2C(=O)O)CO1 | 63.5% | 60.8* | 114.5* | -3.7%
COc1ccc(/C=C2\SC(=S)N(CC3CCCO3)C2=O)cc1 (stereo not drawn) | 9.5% | 19.7* | 13.5 | 27.7%
O=C(NCc1ccco1)C1CCCN1C(=O)Nc1ccc(Cl)cc1 (stereo not drawn) | 11.9% | -1.2 | -3.5 | u
CCOC(=O)C1CCN(C(=O)c2cc3c(=O)n4ccccc4nc3n2C)CC1 | 0.8% | 1.2 | -4.2 | -9.0%
CC(C)C1N(C(=O)CN2CCCCC2)CCN1S(=O)(=O)c1ccccc1 (stereo not drawn) | 16.8% | -2.6 | -4.3 | u
